We go through 40 compounds from PubChem BioAssay (NCI).

Structures are written as SMILES. About 79,000 compounds went through this panel and 15% of them were active in at least one assay; those are over-represented in the sample as a whole. A number with no mark means an inactive call. Active and inactive are the calls of the source. No stated cut-off is given here; in the data, active means growth inhibition above about 70%; inactive means the rest. Where a SMILES comes first, the peptide text is derived from it. [ ]: non-standard residue; d: D form. The star is where a group is joined. ξ: configuration not given here. X15 = COc1ccc(C(N*)c2ccc(OC)cc2)cc1; NMeF = CN[C@@H](Cc1ccccc1)C(=O)O; NMeD = CN[C@@H](CC(=O)O)C(=O)O; NMeV = CN[C@H](C(=O)O)C(C)C; ξNMeV = CNC(C(=O)O)C(C)C; Boc = CC(C)(C)OC(=O)*; ξNMeA = CNC(C)C(=O)O; ξV = CC(C)C(N)C(=O)O

The nature of one assay: NCI Yeast Anticancer Drug Screen. Data for the rad50 strain (AID 155).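 Further: 0% = growth of vehicle-only cultures of the same strain.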 The conditions noted are these: S. cerevisiae rad50 strain growth inhibition; at 50.0 µM; hits give high values. The method, boiled down: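 Yeast carrying a defined DNA repair defect were exposed to test compounds, and growth was compared with vehicle-treated controls to give percent inhibition.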
On to `COCCOCOC(C)(C)[C@H](CCO)O[Si](c1ccccc1)(c1ccccc1)C(C)(C)C`, for which the growth inhibition is 91.9% (active).
Turning to `O=C(c1ccccc1)c1cccc2cccc(C(=O)c3ccccc3)c12`, the growth inhibition was 3.2%.
Still for that read-out and setting: the same measure for `CN(C)C(=O)OC1CCCCC1`: -8.1%.
Same read-out and setting: the same measure for `COc1cc([N+](=O)[O-])ccc1N=Cc1cccs1`: 19.4%; for `CCCc1c(OC(=O)c2ccc([N+](=O)[O-])cc2)cccc1OC(=O)c1ccc([N+](=O)[O-])cc1`: 20.1%.
As to `CN(/N=C/c1ccccc1)c1nnnn1-c1ccccc1`, the growth inhibition is 3.2%.
The same measure, in the same setting: then `CC(C)OP(=O)(OC(C)C)C([CH2][Sn]([CH3])([CH3])[Cl])P(=O)(OC(C)C)OC(C)C`, with 5.75%; and `Cc1cc(O)c(/C=N/c2nc(-c3ccc([N+](=O)[O-])cc3)cs2)c(=O)o1`, with 58.1%.
For the compound `Cc1ccc(C)c2nc3c(C)ccc(C)c3cc12`, the growth inhibition is 22.5%.
Consider `CC1(C)OS(=O)(=O)C=C1Br`, for which the growth inhibition is 16.7%.
As for `CCN(CC)CCNC(=O)c1c(C)cc(C)cc1C`, the growth inhibition was -5.1%.
On the same count and under the same terms, then `C(=N\c1oc(-c2ccccc2)c(-c2ccccc2)c1-c1ccccc1)/c1ccccc1`, with 14.4%; and `CC(=O)C/C(C)=N\NC(=O)c1ccc([N+](=O)[O-])cc1`, with -6.15%.
Same read-out and setting: the same measure for `CC(C)OC(=O)Oc1ccc(Cl)cc1Cl`: 6.2%.
In the case of `CCC(Cc1cnc2nc(N)nc(N)c2n1)c1ccc(C(=O)NC(CCC(=O)O)C(=O)O)cc1` (stereo not given), the growth inhibition was -9.3%.
On the same count and under the same terms, the same measure for `CCOc1cc(/C=C2/C=C(c3ccc(OC)cc3)OC2=O)ccc1O`: -13.9%; for `COc1cccc2c1C(=O)c1c(O)c3c(c(O)c1C2=O)CC(O)(C(C)=O)CC3OC1CC(NC(=O)C(CCCCN)NC(=O)C(N)CCN)C(O)C(C)O1` (stereo not given): 9.1%; for `COc1ccc(C(NC(=O)C[C@@H](C(=O)N(C)C(C)C(=O)O)N(C)C(=O)[C@@H]2CCCN2C(=O)[C@H](C(C)C)N(C)C(=O)C(C(C)C)N(C)C(=O)[C@H](Cc2ccccc2)N(C)C(=O)C(NC(=O)OC(C)(C)C)C(C)C)c2ccc(OC)cc2)cc1` (stereo not given in full) (Boc-[ξV][NMeF][ξNMeV][NMeV]P[NMeD](X15)[ξNMeA]-OH): -30.5%.
Still for that read-out and setting: the same measure for `CCN(CC)c1cccc2c1C1(O)CCC3(CC21)OCCCCO3` (stereo not given): -33%.
As to `C=CCOC(=O)/C=C\C(=O)OCC=C`, the growth inhibition is -4.6%.
Same read-out and setting: the same measure for `O=C(CC1(O)C(=O)Nc2ccccc21)c1ccc(O)cc1O` (stereo not given): 13.2%; for `O=C1NC=NC1c1ccccc1` (stereo not given): -2.25%.
With `O=C(NO)Oc1cccc2ccccc12`, the growth inhibition was 9.7%.
`NCC(O)COCc1ccccc1` (stereo not given): the growth inhibition is -16.1%.
For the compound `CCOC(=O)CCCN(c1sc(C)c(-c2ccccc2)c1C(=O)OCC)S(=O)(=O)c1ccc(C)cc1`, the growth inhibition was -16.6%.
On the same count and under the same terms, then `O=C1OC(C(O)C(O)C(O)CO)C(O)C1O` (stereo not given), with -9.65%; and `COc1cc(/C=N/N=C(\N)NO)cc(OC)c1OC`, with -6.5%.
In the case of `O=c1oc2c(Cl)cc(Cl)cc2cc1-c1nc2ccccc2[nH]1`, the growth inhibition was 29.1%.
The same measure, in the same setting: the same measure for `Nc1nc(N)c(N=Nc2cc(Cl)c([N+](=O)[O-])cc2Cl)c(=O)[nH]1`: 13.2%; for `CCCCSc1nc2ccc(N=Cc3ccccc3O)cc2s1`: -19.6%.
`C(=N\c1nc2ccccc2s1)/c1cccs1`: the growth inhibition is -15.7%.
For `COC(=O)c1nc(N)nc(C(=O)OC)c1C(=O)c1ccc(Cl)c(Cl)c1`, the growth inhibition is -7.6%.
On the same count and under the same terms, the same measure for `[C-]#[N+]C1(c2ccccc2)C2CC3CC(C2)CC1C3` (stereo not given): -1.7%.
Take `Cc1ccc(S(=O)(=O)C/C(=N\Nc2ccc([N+](=O)[O-])cc2[N+](=O)[O-])c2ccccc2)cc1`: the growth inhibition was 38.4%.
On to `Cc1ccc(NC(=O)c2ccc(Cl)cc2)cc1`, for which the growth inhibition was -8.3%.
Same read-out and setting: then `COCCNC1CCC2(SCCS2)c2[nH]c3ccccc3c21` (stereo not given), with -10.3%; and `C[N+](C)(C)CC(=O)NC(=O)N/N=C\C(CC#N)CN(Cc1ccccc1)Cc1ccccc1` (stereo not given), with 23.5%; and `COc1cc2c(cc1C)C1=C(C)C(=O)OC1[C@@H](O)[C@@H]2C` (stereo not given in full), with 16.9%.
Same read-out and setting: the same measure for `COC1=C(c2ccccc2)P(=O)(Cc2ccccc2)C(C)C1` (stereo not given): -6.95%.
Still for that read-out and setting: then `COc1ccc(-c2cc(=O)c3c([nH]2)CCCC3)cc1`, with -10.9%.

A further assay in a line: NCI Yeast Anticancer Drug Screen. Data for the mec2-1 strain (AID 157). Conditions: S. cerevisiae mec2-1 strain, at 50.0 µM, hits give high values. The essentials:
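Growth inhibition is read against vehicle-treated controls after compound exposure of the mec2-1 yeast strain, which is defective in DNA damage repair or cell cycle control.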
Take `COCCOCOC(C)(C)[C@H](CCO)O[Si](c1ccccc1)(c1ccccc1)C(C)(C)C`: the growth inhibition was 96.5% (active).
Same read-out and setting: the same measure for `O=C(c1ccccc1)c1cccc2cccc(C(=O)c3ccccc3)c12`: 11.7%; for `CN(C)C(=O)OC1CCCCC1`: -9.4%; for `COc1cc([N+](=O)[O-])ccc1N=Cc1cccs1`: 22.8%.
The same measure, in the same setting: then `CCCc1c(OC(=O)c2ccc([N+](=O)[O-])cc2)cccc1OC(=O)c1ccc([N+](=O)[O-])cc1`, with 1.1%; and `CN(/N=C/c1ccccc1)c1nnnn1-c1ccccc1`, with -5.7%.
The same measure, in the same setting: the same measure for `CC(C)OP(=O)(OC(C)C)C([CH2][Sn]([CH3])([CH3])[Cl])P(=O)(OC(C)C)OC(C)C`: -0.8%; for `Cc1cc(O)c(/C=N/c2nc(-c3ccc([N+](=O)[O-])cc3)cs2)c(=O)o1`: 20.9%.
Turning to `Cc1ccc(C)c2nc3c(C)ccc(C)c3cc12`, the growth inhibition was 1.4%.
`CC1(C)OS(=O)(=O)C=C1Br`: the growth inhibition was -9.8%.
For the compound `CCN(CC)CCNC(=O)c1c(C)cc(C)cc1C`, the growth inhibition was 0.2%.
Still for that read-out and setting: the same measure for `C(=N\c1oc(-c2ccccc2)c(-c2ccccc2)c1-c1ccccc1)/c1ccccc1`: -5.15%.
Same read-out and setting: the same measure for `CC(=O)C/C(C)=N\NC(=O)c1ccc([N+](=O)[O-])cc1`: -16.8%.
The same measure, in the same setting: then `CC(C)OC(=O)Oc1ccc(Cl)cc1Cl`, with -19.1%; and `CCC(Cc1cnc2nc(N)nc(N)c2n1)c1ccc(C(=O)NC(CCC(=O)O)C(=O)O)cc1` (stereo not given), with 18.9%.
With `CCOc1cc(/C=C2/C=C(c3ccc(OC)cc3)OC2=O)ccc1O`, the growth inhibition was 0.5%.
`COc1cccc2c1C(=O)c1c(O)c3c(c(O)c1C2=O)CC(O)(C(C)=O)CC3OC1CC(NC(=O)C(CCCCN)NC(=O)C(N)CCN)C(O)C(C)O1` (stereo not given): the growth inhibition was -1.15%.
On the same count and under the same terms, then `COc1ccc(C(NC(=O)C[C@@H](C(=O)N(C)C(C)C(=O)O)N(C)C(=O)[C@@H]2CCCN2C(=O)[C@H](C(C)C)N(C)C(=O)C(C(C)C)N(C)C(=O)[C@H](Cc2ccccc2)N(C)C(=O)C(NC(=O)OC(C)(C)C)C(C)C)c2ccc(OC)cc2)cc1` (stereo not given in full) (Boc-[ξV][NMeF][ξNMeV][NMeV]P[NMeD](X15)[ξNMeA]-OH), with -23.9%.
The same measure, in the same setting: the same measure for `CCN(CC)c1cccc2c1C1(O)CCC3(CC21)OCCCCO3` (stereo not given): -21.6%; for `C=CCOC(=O)/C=C\C(=O)OCC=C`: 30.6%.
Consider `O=C(CC1(O)C(=O)Nc2ccccc21)c1ccc(O)cc1O` (stereo not given), for which the growth inhibition is 15.4%.
As to `O=C1NC=NC1c1ccccc1` (stereo not given), the growth inhibition is -10.4%.
Still for that read-out and setting: the same measure for `O=C(NO)Oc1cccc2ccccc12`: 0.55%; for `NCC(O)COCc1ccccc1` (stereo not given): -24.4%; for `CCOC(=O)CCCN(c1sc(C)c(-c2ccccc2)c1C(=O)OCC)S(=O)(=O)c1ccc(C)cc1`: -3.25%.
As for `O=C1OC(C(O)C(O)C(O)CO)C(O)C1O` (stereo not given), the growth inhibition was -29.9%.
As to `COc1cc(/C=N/N=C(\N)NO)cc(OC)c1OC`, the growth inhibition is 3.85%.
On the same count and under the same terms, the same measure for `O=c1oc2c(Cl)cc(Cl)cc2cc1-c1nc2ccccc2[nH]1`: 38.2%.
Take `Nc1nc(N)c(N=Nc2cc(Cl)c([N+](=O)[O-])cc2Cl)c(=O)[nH]1`: the growth inhibition was -3.75%.
`CCCCSc1nc2ccc(N=Cc3ccccc3O)cc2s1`: the growth inhibition was -11.2%.
Still for that read-out and setting: then `C(=N\c1nc2ccccc2s1)/c1cccs1`, with -34%.
Same read-out and setting: the same measure for `COC(=O)c1nc(N)nc(C(=O)OC)c1C(=O)c1ccc(Cl)c(Cl)c1`: 7.15%; for `[C-]#[N+]C1(c2ccccc2)C2CC3CC(C2)CC1C3` (stereo not given): -7.05%; for `Cc1ccc(S(=O)(=O)C/C(=N\Nc2ccc([N+](=O)[O-])cc2[N+](=O)[O-])c2ccccc2)cc1`: -9.45%.
`Cc1ccc(NC(=O)c2ccc(Cl)cc2)cc1`: the growth inhibition was 1.2%.
Turning to `COCCNC1CCC2(SCCS2)c2[nH]c3ccccc3c21` (stereo not given), the growth inhibition was -12.8%.
Still for that read-out and setting: the same measure for `C[N+](C)(C)CC(=O)NC(=O)N/N=C\C(CC#N)CN(Cc1ccccc1)Cc1ccccc1` (stereo not given): 13.7%; for `COc1cc2c(cc1C)C1=C(C)C(=O)OC1[C@@H](O)[C@@H]2C` (stereo not given in full): 11.6%; for `COC1=C(c2ccccc2)P(=O)(Cc2ccccc2)C(C)C1` (stereo not given): 12.2%.
The same measure, in the same setting: then `COc1ccc(-c2cc(=O)c3c([nH]2)CCCC3)cc1`, with -6.95%.
